# Experimental data reported in PubChem BioAssay AID652233 (Johns Hopkins Ion Channel Center, 2013).
# The campaign covered roughly 2,300 compounds. Fewer than 10 were called active.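 How the source made its calls: active means yellow fluorescent protein signal ratio exceeding the buffer control mean by over 5 SD of those controls; inactive means the rest.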 These entries were drawn from the full list.
# Assay: nonspecific effects on YFP-HEK293 ionomycin response – cell-based, parental YFP-HEK293, YFP quench, counter-screen for TMEM16A inhibitor project (AID 652233);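 further: ratio is mean of duplicate wells from kinetic YFP trace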
# Conditions: parental YFP-HEK293, iodide YFP quench, at 10 µM
row,Compound,YFP ratio F(max-min)/F0
1,O=C(Nc1ccccc1)c1ccccc1NC(=O)C(F)(F)F,-0.833 (inactive)
2,Cn1c(CN2CCOCC2)nc2cc(NC(=O)c3ccc(Cl)cc3)ccc21,-0.87 (inactive)
3,Cc1ccc(C(=O)O)cc1-c1ccc(/C=C2\SC(=O)N(CC(=O)Nc3ccc4c(c3)OCO4)C2=O)o1,-1.05 (inactive)
4,CCc1cc2c(N3CCN(c4nnc(CC)s4)CC3)ncnc2s1,-1.01 (inactive)
5,Cc1ccc(-c2csc(-c3c[nH]c4ccccc34)n2)cc1,-0.919 (inactive)
6,CN(Cc1cccnc1)C(=O)c1cc(COc2ccc3ncccc3c2)on1,-0.909 (inactive)
7,CCOC(=O)C1CCN(c2ncnc3c2oc2ccc(Br)cc23)CC1,-1.19 (inactive)
8,O=C1NC(=O)C2C1C(c1ccc([N+](=O)[O-])cc1)=NN2Cc1ccccc1 (stereo not drawn),-1.22 (inactive)
9,Cc1ccc2c(c1)N(CC(=O)N1CCCc3ccccc31)C(=O)C(C)O2 (stereo not drawn),-1.08 (inactive)
10,O=S1(=O)CCN(Cc2ccccc2Cl)CC1,-0.979 (inactive)
11,N#Cc1nc(N)nc(N(c2ccccc2)c2ccccc2)n1,-1.24 (inactive)
12,CCCOc1ccc(Cc2c(Cl)nc(SC)nc2NC)cc1,-1.09 (inactive)
13,Cc1ccc(NC(=O)CN(C)CC(=O)Nc2cccc(F)c2)cc1[N+](=O)[O-],-0.913 (inactive)
14,CCN(CC)S(=O)(=O)c1ccc(N(C)Cc2ccc(C(F)(F)F)cc2)nc1,-1.04 (inactive)
15,CC1CCN(C(=O)c2ccc(CSc3ccc(Cl)cc3)cc2)CC1,-0.991 (inactive)
16,COc1ccc(-n2c(C)cc(C(=O)CSc3nnc(-c4cccs4)o3)c2C)cc1,-1.16 (inactive)
17,CCn1nccc1C(=O)Nc1ccc(S(=O)(=O)NC23CC4CC(CC(C4)C2)C3)cc1,-1.03 (inactive)
18,O=C(CN1CCN(C(=S)NC2CCCC2)CC1)Nc1ccc(Oc2ccccc2)cc1,-1.09 (inactive)
19,Cc1ccc(N)cc1-n1c(C)ccc1C,-1.02 (inactive)
20,CN(C)c1cc[n+](Cc2ccccc2)cc1,-1.12 (inactive)
21,Cn1c(CCN2CCCCCC2)nc2cc(NC(=O)Nc3ccccc3)ccc21,-1.1 (inactive)
22,COc1cc(CC(=O)Nc2nc(-c3ccc(F)c(F)c3)cs2)cc(OC)c1OC,-1.01 (inactive)

row,Compound,YFP ratio F(max-min)/F0
1,S=C(NCC1CCCO1)N1CCN(c2ccc(Cl)c(Cl)c2)CC1 (stereo not drawn),-0.789 (inactive)
2,O=c1cc(C(F)(F)F)[nH]c(=O)n1C1CCCCC1,-1.23 (inactive)
3,CCCc1cc(=S)n2c([nH]c3ccccc32)c1C#N,-0.888 (inactive)
4,Cc1ccc(NC(=O)C(C)c2cccc(C(=O)c3ccccc3)c2)cc1 (stereo not drawn),-1.26 (inactive)
5,Cc1nc(CNS(=O)(=O)c2ccc(Oc3ccccc3)cc2)cs1,-1.1 (inactive)
6,C=CCSc1nsc(NC(=O)Nc2cccc(C(C)=O)c2)n1,-1.12 (inactive)
7,O=C(O)c1ccc(NC(=O)C2CCCCC2)cc1,-1.22 (inactive)
8,Fc1ccc2[nH]c3c(N4CCSCC4)ncnc3c2c1,-1.05 (inactive)
9,CCCC(=O)Nc1ccccc1N1CCN(C(=O)c2ccccc2)CC1,-1.02 (inactive)
10,COc1ccc(-c2nc(CCNC(=O)c3ccc(Br)o3)cs2)cc1,-1.06 (inactive)
11,COc1ccc(NC(=O)C2=CC(c3ccc(OC)c(OC)c3)=NS(=O)(=O)N2C)cc1,-1.13 (inactive)
12,Cc1[nH]n(-c2cccc(Cl)c2)c(=O)c1-c1ccc(Cl)cc1,-0.864 (inactive)
13,CCOC(=O)C1=C(CN2CCc3ccccc32)NC(=O)NC1c1cccc([N+](=O)[O-])c1 (stereo not drawn),-1.14 (inactive)
14,Cc1ccc(C)c(N2CCN(C(=O)CCCCn3c(=O)[nH]c4ccccc4c3=O)CC2)c1,-1 (inactive)
15,CSc1nnc2c(n1)OC(c1ccsc1)N(C(C)=O)c1ccccc1-2 (stereo not drawn),-1.24 (inactive)
16,CC(=O)c1cc(CN2CCC(C(=O)Nc3cccc(-c4cscn4)c3)CC2)cs1,-0.907 (inactive)
17,Cc1cccc(-n2c(SCC(N)=O)nc3c(c2=O)C2(CCCCC2)Cc2ccccc2-3)c1,-0.969 (inactive)
18,COc1ccc(C(=O)NC2CCCc3c2cnn3-c2cccc(C)c2C)c(OC)n1 (stereo not drawn),-0.94 (inactive)
19,CCOC(=O)C(Sc1ncc(C#N)c(N)n1)C(C)C (stereo not drawn),-1.02 (inactive)
20,O=C(NCCc1ccc2c(c1)OCCO2)c1cc2ccccc2o1,-0.931 (inactive)
21,COc1ccc(Cl)cc1NC(=O)CCS(=O)(=O)c1cc2c(cc1C)NC(=O)CO2,-0.855 (inactive)
